The text below walks through data of the supplement of paper PMC6992640.

This assay deals with UCD52 (cells of a triple-negative basal-like breast cancer xenograft). The assay can be described thus: cell viability of combination (% of vehicle); higher = less cytotoxic. To be noted: 1 µM; 72 h; partner dose: 10 nM. As for the experimental part:
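PDX cells were treated for 72 h with each drug at 1 µM plus carfilzomib (10 nM; 100 nM for WHIM2). Luciferase viability is expressed as percent of vehicle.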
As to `CCN(CC)CCNC(=O)c1c(C)[nH]c(C=C2C(=O)Nc3ccc(F)cc32)c1C` [Sunitinib] + CC(C)C[C@H](NC(=O)[C@H](CCc1ccccc1)NC(=O)CN1CCOCC1)C(=O)N[C@@H](Cc1ccccc1)C(=O)N[C@@H](CC(C)C)C(=O)[C@@]1(C)CO1 [Carfilzomib], the “cell viability of combination” value was 59.3.
As for `COc1ccc(C[C@H](N)C(=O)N[C@@H]2[C@H](O)[C@H](n3cnc4c(N(C)C)ncnc43)O[C@@H]2CO)cc1.Cl.Cl` [Puromycin dihydrochloride] + CC(C)C[C@H](NC(=O)[C@H](CCc1ccccc1)NC(=O)CN1CCOCC1)C(=O)N[C@@H](Cc1ccccc1)C(=O)N[C@@H](CC(C)C)C(=O)[C@@]1(C)CO1 [Carfilzomib], the “cell viability of combination” value is 13.8.
`CC[C@H](C)[C@H]1O[C@]2(CC[C@@H]1C)C[C@@H]1C[C@@H](C/C=C(\C)[C@@H](O[C@H]3C[C@H](OC)[C@@H](O[C@H]4C[C@H](OC)[C@@H](O)[C@H](C)O4)[C@H](C)O3)[C@@H](C)/C=C/C=C3\CO[C@@H]4[C@H](O)C(C)=C[C@@H](C(=O)O1)[C@]34O)O2` [Ivermectin] + CC(C)C[C@H](NC(=O)[C@H](CCc1ccccc1)NC(=O)CN1CCOCC1)C(=O)N[C@@H](Cc1ccccc1)C(=O)N[C@@H](CC(C)C)C(=O)[C@@]1(C)CO1 [Carfilzomib]: the “cell viability of combination” value was 43.
As to `COc1ncc(-c2ccc3nccc(-c4ccnnc4)c3c2)cc1NS(=O)(=O)c1ccc(F)cc1F` + CC(C)C[C@H](NC(=O)[C@H](CCc1ccccc1)NC(=O)CN1CCOCC1)C(=O)N[C@@H](Cc1ccccc1)C(=O)N[C@@H](CC(C)C)C(=O)[C@@]1(C)CO1 [Carfilzomib], the “cell viability of combination” value stood at 17.6.
Turning to `O=C(NN=Cc1ccc([N+](=O)[O-])o1)c1ccc(O)cc1` [Nifuroxazide] + CC(C)C[C@H](NC(=O)[C@H](CCc1ccccc1)NC(=O)CN1CCOCC1)C(=O)N[C@@H](Cc1ccccc1)C(=O)N[C@@H](CC(C)C)C(=O)[C@@]1(C)CO1 [Carfilzomib], the “cell viability of combination” value came to 57.6.
The result for `Cn1cnc2c(F)c(Nc3ccc(Br)cc3F)c(C(=O)NOCCO)cc21` + CC(C)C[C@H](NC(=O)[C@H](CCc1ccccc1)NC(=O)CN1CCOCC1)C(=O)N[C@@H](Cc1ccccc1)C(=O)N[C@@H](CC(C)C)C(=O)[C@@]1(C)CO1 [Carfilzomib] reads 50.1.
Regarding `CN1CCCC1CCOC(C)(c1ccccc1)c1ccc(Cl)cc1.O=C(O)C=CC(=O)O` (centres undefined) [Clemastine Fumarate] + CC(C)C[C@H](NC(=O)[C@H](CCc1ccccc1)NC(=O)CN1CCOCC1)C(=O)N[C@@H](Cc1ccccc1)C(=O)N[C@@H](CC(C)C)C(=O)[C@@]1(C)CO1 [Carfilzomib], the “cell viability of combination” value came out at 61.1.
In the case of `COCCn1c2c([n+](Cc3cnccn3)c1C)C(=O)c1ccccc1C2=O.[Br-]` + CC(C)C[C@H](NC(=O)[C@H](CCc1ccccc1)NC(=O)CN1CCOCC1)C(=O)N[C@@H](Cc1ccccc1)C(=O)N[C@@H](CC(C)C)C(=O)[C@@]1(C)CO1 [Carfilzomib], the “cell viability of combination” value was 17.4.
As for `CN1CCN(c2ccc(C(=O)/N=c3\[nH][nH]c4ccc(Cc5cc(F)cc(F)c5)cc34)c(NC3CCOCC3)c2)CC1` [Entrectinib] + CC(C)C[C@H](NC(=O)[C@H](CCc1ccccc1)NC(=O)CN1CCOCC1)C(=O)N[C@@H](Cc1ccccc1)C(=O)N[C@@H](CC(C)C)C(=O)[C@@]1(C)CO1 [Carfilzomib], the “cell viability of combination” value was 45.
